From PubChem BioAssay AID488815 (Broad Institute, 2010)
Results with a measured potency or affinity are listed apart. Results filed as inconclusive are left out. How the calls were made is not given here.

target: CAAX prenyl protease 1 (Saccharomyces cerevisiae (strain ATCC 204508 / S288c)) (UniProt P47154); test: yeast CAAX protease Ste24 inhibition – biochemical, S. cerevisiae, plate reader, cherry-pick, dose response (AID 488815); details: series mostly up to 10 µM; activity change, negative = inhibition: at the top concentration;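 further: 0% = neutral control wells and -100% = no enzyme wells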
Sequence (P47154 whole entry, looked up): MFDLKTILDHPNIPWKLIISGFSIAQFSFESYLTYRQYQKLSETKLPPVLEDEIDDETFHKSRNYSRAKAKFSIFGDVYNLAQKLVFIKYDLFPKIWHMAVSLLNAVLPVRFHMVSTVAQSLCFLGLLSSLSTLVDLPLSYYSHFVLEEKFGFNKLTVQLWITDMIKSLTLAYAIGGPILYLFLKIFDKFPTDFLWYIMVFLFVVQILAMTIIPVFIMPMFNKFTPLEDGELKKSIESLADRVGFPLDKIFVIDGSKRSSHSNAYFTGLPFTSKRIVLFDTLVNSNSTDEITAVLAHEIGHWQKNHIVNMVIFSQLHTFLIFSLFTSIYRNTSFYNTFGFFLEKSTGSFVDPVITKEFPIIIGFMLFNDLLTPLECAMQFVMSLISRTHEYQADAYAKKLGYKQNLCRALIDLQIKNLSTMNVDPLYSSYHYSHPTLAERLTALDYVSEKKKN

Activity change, negative = inhibition, inactive:
COc1cccc(C(=O)Nc2nnc(SCC(=O)NC3CCCC3)s2)c1 -14.9%
CCCCCCCCNC(C)C(O)c1ccc(SC(C)C)cc1 (stereo not given) 19.5%
CCC(COC)NC(=O)CCc1nnc(Cc2cccc(C(F)(F)F)c2)o1 (stereo not given) 25.7%
CC(C)N1CCN(Cc2ccc(OCc3ccccc3)cc2)CC1CCO (stereo not given) 15.4%
N/C(Cc1ccc([N+](=O)[O-])cc1)=N\OC(=O)c1ccc2ccccc2c1 37.9%
COc1ccc(C)cc1NC(=O)CCC(=O)Nc1ccc2nc(N3CCN(C)CC3)cc(C)c2c1 -16.4%
C/C(CC(=O)NCc1ccco1)=N\NC(=O)c1ccc([N+](=O)[O-])cc1Cl 51.8%
Cc1nc2c(C)cccn2c(=O)c1NC(=O)COc1ccccc1 -175%
Cc1cc(NC(=O)c2oc3ccccc3c2C)ccc1-n1cnnn1 12.4%
COc1ccc(S(=O)(=O)NCC2CCCO2)cc1NC(=O)c1ccccc1F (stereo not given) 9.65%
Cc1ccc2nc(N(CCN(C)C)C(=O)c3ccc4ccccc4c3)sc2c1 34.5%
CC(=O)N(C)c1ccc(NC(=O)/C=C/c2ccccc2Cl)cc1 -7.71%
Clc1cccc(CN2CCc3c([nH]c4ccccc34)C2)c1Cl 13.1%
CN1c2ccc(C=O)c3c(C=O)ccc(c23)N(C)C1(C)C 16.1%
COc1ccc(-c2nc3ncccc3o2)cc1NC(=O)c1ccco1 23.7%
CCC1CCCCN1C(=O)NC(=O)c1ccccc1 (stereo not given) 29%
Nc1nnnn1/N=C/c1ccccc1OCc1ccc(Cl)cc1Cl 15.2%
CC(=O)N[C@@H](C)c1nc2ccccc2n1CCCN1CCN(c2nc(-c3ccc(C)cc3)cs2)CC1 -6%
Cc1ccc(NC(=O)CCc2ccc(S(=O)(=O)NC3CCCCC3)cc2)cc1 36.8%
COc1ccc(-c2cc(C(=O)NCCCN3CCCC3=O)c3ccccc3n2)cc1 49.3%
CC(/C=N\NC(=O)CN1CCN(S(=O)(=O)c2ccc(C)cc2)CC1)=C\c1ccccc1 12.6%
O=C(Nc1ccc(S(=O)(=O)Nc2ccccc2)cc1)C1COc2ccccc2O1 (stereo not given) 6.01%
CCOc1ccc(-c2c(C(=O)N/N=C/c3cccs3)nnn2-c2nonc2N)cc1 20.5%
COC(C[C@@H](O)C[C@H](O)[C@H](C)OCc1ccccc1)OC 10.2%
O=C(Nc1cc(S(=O)(=O)N2CCOCC2)ccc1N1CCCC1)c1cnccn1 9.97%
O=C(Nc1sc2c(c1C(=O)c1ccc(Cl)cc1)CCCC2)c1cccnc1 18.3%
CC(C)NCC(O)COCCOc1ccc(Br)cc1 (stereo not given) 35.7%
CCCCOc1ccc(Cc2c(COCC)[nH]c(=S)[nH]c2=O)cc1 40.5%
O=C(Nc1ccccc1-c1nc2ccccc2[nH]1)c1ccc(N2C(=O)CCC2=O)cc1 30.1%
CC(=O)Nc1ccc(Cl)cc1C1COC(=O)C1=N (stereo not given) 6.14%
Cc1nc(SC(C(=O)c2ccccc2)c2ccccc2)nc2ccccc12 (stereo not given) 23%
CCn1c(COc2cccc(C)c2)nnc1SCC(=O)NC1CCCC1 18.5%
CN1CCN(C(=S)NC(=O)c2ccccc2Cl)CC1 12.7%
O=C(C(Cc1ccccc1)N1C(=O)c2ccccc2C1=O)N1c2ccccc2CCc2ccccc21 (stereo not given) 10.4%
Cc1nc(-c2ccc(Cl)cc2)sc1C1(C)CC(c2ccccc2Br)=NO1 (stereo not given) 29.5%
CN(C)CC(C)(C)CNC(=S)NCc1ccc2c(c1)OCO2 19.4%
CN(C(=O)c1ccc2c(c1)SC1=NS(=O)(=O)CCN12)C(c1ccccc1)c1ccccc1 2.89%
O=C1C(Cc2c[nH]c3ccccc23)NC(=S)N1Cc1ccccc1 (stereo not given) 9.65%
C#CCNC(=O)C1=C[C@@H](C2CCCCC2)C[C@@H](OCc2ccc(CO)cc2)O1 6.13%
O=C(C1CCC(=O)N(C2CC2)C1)N1CCN(c2ccccc2Cl)CC1 (stereo not given) 18.6%
